Screening data: PubChem, several laboratories
MPTP block = permeability transition pore inhibition | inhibition, % at 10 µM | 360,000 compounds, 1.4% hits | isolated mouse mitochondria, Ca2+ swelling absorbance, 30 min;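 active = inhibition of 50% or more, scaled per plate between neutral and stimulator controls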;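 note: 0% = DMSO wells given calcium and 100% = 1 mM EGTA wells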
Mdm2 MdmX PPI = disrupts the human Mdm2-MdmX interaction. SaOS-2 split-luciferase Mdm2/MdmX complementation, luminescence. inhibition, % at 8 µM. 330,000 compounds, 3% hits;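 active = inhibition of at least 50% at 8 µM in the primary screen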
CSC inhib = blocks cancer stem cells; inhibition, % at 7.5 µM; cancer stem cell-like cells viability, luminescence; 300,000 compounds, 1.1% hits; AID 2717; in the data active = inhibition above about 75%; tested in HMLE shEcad cells
Beta cell apopt = beta cell apoptosis inhibition | INS-1E cytokine-induced death, ATP luminescence, 48 h; percent of positive-control rescue, neutral wells zero | protection from apoptosis, % (test concentration not listed) | 300,000 compounds, 0.8% hits | AID 435005;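 active = Every replicate reaches about 75%, or at least half do and their mean reaches it too, limit read from the data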;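 note: 0% = cytokine-treated negative control wells and 100% = positive control rescue; higher means more ATP so stronger rescue from cytokine killing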
NR3A LBD binder = modulators (binders) of human NR3A ligand-binding domain; 340,000 compounds, 2.5% hits; Tm shift relative to glycine control, % at 25 µM; NR3A LBD differential scanning fluorimetry, Tm shift; 0% = protein alone, 100% = glycine-bound protein; AID 1259313;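 active = melting temperature shift of at least 10% of the positive control shift, at one fixed dose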
SKKanGAS inh = blocks kanamycin growth of S. pyogenes SKKanGAS strain | BacTiter-Glo, 6 h | inhibition, % at 7.5 µM | 300,000 compounds, 1.3% hits;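 active = mean replicate score, as percent of positive control median, at least 50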;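 note: strain carries kanamycin resistance gene driven by streptokinase promoter and grows in 40 µg/ml kanamycin; loss of luminescence reflects streptokinase promoter inhibition or plain growth inhibition; 0% = median of DMSO wells and 100% = positive control at its reference dose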
Mdm2 MdmX conf = confirmation of human Mdm2/MdmX interaction inhibitors; AID 489028; shares compounds with Mdm2 MdmX PPI; Mdm2-MdmX binding, luminescent assay; inhibition, % at 8 µM; 10,000 compounds, 55% hits; in the data active = inhibition above about 40%
Full FLuc ctr = counter-screen for Mdm2/MdmX inhibitors: full-length luciferase | shares compounds with Mdm2 MdmX PPI | SaOS-2 full-length luciferase counterscreen, luminescence | inhibition, % at 8 µM | 6,200 compounds, 77% hits | AID 504607;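 active = mean inhibition at 8 µM reaching about 37%, which flags the compound as non-specific, limit read from the data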;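 note: p53-null SaOS-2 cells with luciferase driven by a doxycycline-inducible promoter; compound on cells about two nights before reading with doxycycline added after day one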
The depositor's hits bear a star; ? = inconclusive; nt = no result shown; ! = not active in a repeat. Hits are enriched below; roughly 6.9% of the tested compounds scored in any of these assays.

SMILES	MPTP block	Mdm2 MdmX PPI	CSC inhib	Beta cell apopt	NR3A LBD binder	SKKanGAS inh	Mdm2 MdmX conf	Full FLuc ctr
Cc1cc(Cl)ccc1OCC(=O)NCc1ccncc1	1	8	-8	5	-1	-8	nt	nt
Cc1ccc(-n2nnnc2SCC(=O)Nc2nc(-c3ccc(F)cc3)cs2)cc1C	11	65*	12	1	30*	-7	39	47*
Cc1sc2nc(CN(C(=O)c3cccs3)C3CCCC3)[nH]c(=O)c2c1C	-2	3	14	2	2	11	nt	nt
COc1ccc(NC(=O)CN(C)C(=O)CN2C(=O)C3CCCCC3C2=O)cc1 (centres undefined)	-3	-2	-14	-4	2	7	nt	nt
COc1ccc(NC(=O)CSc2nc(C3CC3)nc3ccccc23)c(OC)c1	-1	18	-18	-4	-3	41	nt	nt
COCCCNCC#CCOc1ccc(OC)cc1	0	100*	-29	-1	0	3	-1	nt
CCCCN(CCCC)CCCN1CC(=O)N2[C@@H](Cc3c([nH]c4ccccc34)C2(C)C)C1=O	1	-9	-2	1	0	0	nt	nt
Cc1cccc(N(C)S(=O)(=O)c2ccc(-c3cnc(C4CC4)o3)cc2)c1	0	74*	78*	54	1	2	59*	103*
O=[N+]([O-])c1ccc(/C=N/n2cnc3ccccc32)s1	2	70*	100*	112*	-4	14	60*	10
O=C(Nc1nc2ccccc2[nH]1)c1ccccc1F	-4	82*	124*	89*	-1	80*	81*	38*
O=C(N[C@H]1C/C=C\C[C@@H](CC(=O)N(CCO)Cc2ccccc2)C(=O)NC[C@H](c2ccccc2)OC1=O)OCC1c2ccccc2-c2ccccc21	0	58*	104*	10	-8	nt	12	nt
CC(=O)Nc1ccc(S(=O)(=O)N(C)CC(=O)NNC(=O)c2cccs2)cc1	-1	9	-10	-5	-1	nt	nt	nt
CC1CC(C)CN(S(=O)(=O)c2ccc(F)c(C(=O)Nc3ccc(Cl)cc3F)c2)C1 (centres undefined)	1	52*	nt	nt	-3	-5	12	nt
Cc1ccc(-c2nc(C(=O)NCCCN(C)C)cc3c2[nH]c2ccccc23)cc1	0	66*	10	21	-1	13	27	nt
CN(CC1CCCO1)S(=O)(=O)c1ccc(C(=O)Nc2ccccc2F)cc1 (centres undefined)	1	22	-7	3	0	?	nt	nt
COC(=O)c1ccc(C(NC(=O)OCc2ccccc2)/C(F)=C/[C@@H](C)C(=O)NCc2ccc(OC)c(OC)c2)cc1 (some centres undefined)	0	89*	0	4	1	nt	5	nt
CSc1ccc(CNC(C)(C)CO)cc1	-2	-23	13	-5	0	-5	nt	nt
COc1ccc(C(=O)N(Cc2ccccc2)Cc2cc3cc4c(cc3[nH]c2=O)OCCO4)cc1	-1	51*	6	-1	-2	9	65*	51*
COc1ccc(-c2cc(-c3c(O)c(OC)c4occc4c3OC)[nH]n2)cc1OC	3	60*	14	8	-6	-4	31	93*
Cc1ccccc1/C=C/C(=O)c1ccc([N+](=O)[O-])o1	nt	100*	41	122*	-1	62*	86*	55*
COc1ccc(-c2cc(C(F)(F)F)c(C#N)c(SCC(=O)Nc3ccccc3C#N)n2)cc1	nt	53*	-1	14	0	2	13	nt
CCCCN(C(=O)c1ccccc1Br)C(c1ccc(OC)cc1)c1nc2ccccc2[nH]1 (centres undefined)	-1	nt	nt	nt	nt	nt	nt	nt
CC(C)c1nnc(NC(=O)c2nc(S(=O)(=O)Cc3ccc(F)cc3)ncc2Cl)s1	0	100*	106*	-22	0	7	57*	52*
COc1cccc(C(=O)O/N=C(\N)c2ccccn2)c1	1	33	-9	8	0	-1	nt	nt
Cc1ccc(CNC(=O)C2CCCN2C(=O)Nc2ccccc2)cc1 (centres undefined)	1	4	-19	-3	-1	-1	nt	nt
COc1ccc(-c2cn[nH]c2-c2ccc(OCc3ccccc3)cc2O)cc1	6	78*	102*	-11	12*	75*	77*	55*
O=[N+]([O-])c1c(Nc2ccccn2)cc(Cl)c2nonc12	1	100*	96*	115*	-3	16	100*	1
